VDR inhibitor: vitamin D3 receptor (human) inhibition; P11473; VDR-SRC2-3 peptide fluorescence polarization, 2 h; Potency, µM, without a hit: max response, negative = inhibition, hits mostly inhibitors; 0.93% of 400,000 active; AID 504847; further: potency means the concentration at half of the fitted maximal effect; on the % scale 0 is the no-effect control and ±100 the full control effect
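Fluorescence polarization assay measuring small-molecule disruption of VDR binding to the coregulator peptide SRC2-3. Compounds were pin-transferred (23 nl) into the reagent mix and incubated 2 h at room temperature before reading.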
PLK1 PBD block: blocks phosphopeptide binding to human PLK1 polo-box domain | 2.8% of 360,000 active | AID 720504 | Plk1 PBD binding of FITC phosphopeptide, fluorescence polarization | Potency, µM, for the others: max response, negative = inhibition, most hits filed as inhibitors | P53350; further: potency means the concentration at half of the fitted maximal effect; series mostly up to about 57 µM; on the % scale 0 is the no-effect control and ±100 the full control effect; nearly all actives have a fitted effect of over 65% in size
uPA generation: inhibitors of cell surface uPA generation | cell surface uPA generation assay, qHTS | Potency, µM (titrated, usually from 38.3 µM), for the others: at the top dose activity change, negative = inhibition, hits mostly inhibitors | 0.31% of 330,000 active; active means well fitted inhibition curve with a large enough effect; inconclusive means small, poorly fitted or top-dose-only effect; inactive means no such curve, though single readings can be large or run the other way; tested in mouse RAW 264.7 cells; further: potency means the concentration at half of the fitted maximal effect; on the % scale 0 is the no-effect control and ±100 the full control effect; nearly all actives have a fitted effect of over 55% in size
TSHR antagonist: blocks TSH signaling through the human TSH receptor. AID 504810. activity change, negative = inhibition, % at 11.5 µM. TSHR-expressing cells, TSH-stimulated cAMP HTRF, 2 h; active compounds read low. 0.2% of 330,000 active;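 active means activity change below a set negative limit, meaning inhibition stronger than a set level, cut at about -70% in these data; inconclusive means activity change between two set negative limits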; further: on the % scale 0 is the no-effect control and ±100 the full control effect
Target sequence (P16473 whole entry, looked up): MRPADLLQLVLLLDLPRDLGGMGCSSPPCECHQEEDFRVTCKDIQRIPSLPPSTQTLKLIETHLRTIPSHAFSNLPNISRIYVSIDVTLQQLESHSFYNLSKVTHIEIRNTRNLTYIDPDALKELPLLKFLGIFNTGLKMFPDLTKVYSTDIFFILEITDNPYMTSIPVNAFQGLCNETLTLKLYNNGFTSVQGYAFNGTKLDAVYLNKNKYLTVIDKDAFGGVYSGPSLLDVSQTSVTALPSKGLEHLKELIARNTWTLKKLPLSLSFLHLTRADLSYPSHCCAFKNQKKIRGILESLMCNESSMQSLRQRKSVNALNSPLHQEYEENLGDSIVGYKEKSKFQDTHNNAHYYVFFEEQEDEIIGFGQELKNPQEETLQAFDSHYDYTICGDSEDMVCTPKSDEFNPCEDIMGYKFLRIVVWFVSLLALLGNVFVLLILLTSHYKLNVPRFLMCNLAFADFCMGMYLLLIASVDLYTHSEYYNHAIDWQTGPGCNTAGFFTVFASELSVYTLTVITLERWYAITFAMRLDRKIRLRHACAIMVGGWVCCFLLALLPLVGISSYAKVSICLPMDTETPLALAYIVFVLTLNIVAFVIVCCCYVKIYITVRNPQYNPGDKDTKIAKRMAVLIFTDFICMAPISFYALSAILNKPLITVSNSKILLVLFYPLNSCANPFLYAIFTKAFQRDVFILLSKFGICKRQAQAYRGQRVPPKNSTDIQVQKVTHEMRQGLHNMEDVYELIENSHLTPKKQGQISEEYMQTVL
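Competitive HTRF cAMP read-out (cryptate anti-cAMP antibody, cAMP-d2; 30 min, room temperature) in freshly harvested TSHR cells. Compounds added before TSH at EC80 (4nM final), followed by 2 hours' incubation at 37 deg C.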
PTAP TSG101 blk: blocks PTAP/TSG101 interaction to inhibit HIV-1 budding | Q99816 | Fluorescence polarization, FITC-PTAP peptide / Tsg101 binding | Potency, µM (doses to about 115 µM), inactives show at the top dose activity change, negative = inhibition, usual class: inhibitors | 340,000 tested, under 10 active | AID 493005; active means well fitted inhibition curve with a large enough effect in the main read-out, with a control signal flat, not every such curve was filed as active; inconclusive means small, poorly fitted or top-dose-only effect, or effect the other way, or a change in a side signal; inactive means no such curve, though single readings can be large or run the other way; further: potency means the concentration at half of the fitted maximal effect; % of control where 0% means no effect
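Tsg101 binding domain (10 uM final) was mixed with compound and a FITC-labeled PTAP peptide (50 nM final) in HEPES pH 7.5 buffer with NaCl, Tween 20, EDTA and TCEP; fluorescence polarization was read after 20 min at r.t.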
* marks the source's active call; other numbers are inactive results; u = inconclusive; x = no result shown. In the library only some 3.1% were active in any assay of this set; here they are far more common. Unless noted, the call rests on the fitted dose curve; in most records, active means well fitted curve in the direction sought with a large enough effect; inconclusive means small, poorly fitted or top-dose-only effect, or another doubt; inactive means no such curve, though single readings can be large; an effect the other way counts as inactive or inconclusive.

SMILES	VDR inhibitor	PLK1 PBD block	uPA generation	TSHR antagonist	PTAP TSG101 blk
CCc1ccccc1NC(=O)CCCN1C(=O)CCn2nc(-c3cn(C)c4ccccc34)cc21	5%	x	x	x	x
CC(C)(C=O)C1=CC(=O)c2ccccc2C1=O	45µM*	2.1µM*	-11%	-87*	-4%
O=C(O)c1ccccc1-c1ccccc1C(=O)Nc1cccc(-c2nc3ccccc3o2)c1	-16%	67µM*	-6%	-19	-4%
O=C(/C(=C/c1cccnc1)n1ccnc1)c1ccc(Cl)cc1Cl	50µM*	u	-1%	-6	-2%
O=C(c1ccc(Cl)cc1)C(CN1CCCC1)c1ccccc1 (centres undefined)	25µM*	0%	5µM*	-5	-5%
CCOc1ccc(C(=O)C(CCC(CN(C)C)C(=O)c2ccc(OCC)cc2)CN(C)C)cc1 (centres undefined)	u	27µM*	1.1µM*	13	-6%
Cc1ccc(NC(=O)CN2C(=O)C3(SCC(=O)N3c3cccc(Cl)c3)c3ccccc32)cc1C (centres undefined)	1%	x	x	x	x
CCNc1nc(NCC)n2c(SCC(=O)Nc3ccccc3F)nnc2n1	-7%	12µM*	1%	-9	-4%
Cc1cc(N2C(=O)C(O)=C(C(=O)c3ccc(C)o3)C2c2cccc(Oc3ccccc3)c2)no1 (centres undefined)	u	24µM*	2%	4	-12%
Cc1cccc(-n2cnc3cc([N+](=O)[O-])ccc32)c1	-20%	17µM*	4%	-15	1%
Cc1ccc(-n2ncc(C(=O)NCCCN3CCN(C)CC3)c2C2CCN(C(=O)OC(C)(C)C)CC2)c(C)c1	10%	x	x	x	x
CCn1c(=O)c([N+](=O)[O-])c(Cl)c2ccccc21	u	2.4µM*	-4%	-79*	1%
Cc1[nH]n(-c2ccccc2)c(=O)c1N=Nc1c(O)cc(S(=O)(=O)N(C)C)c2ccccc12	13%	30µM*	u	u	-2%
Cc1cc(=O)[nH]c(N/N=C/c2ccccc2C(F)(F)F)n1	-2%	-1%	-5%	5	1%
CCOC(=O)c1ccc2c(c1)C1C=CCC1C(C(=O)O)N2 (centres undefined)	x	x	x	-8	x
COc1c(C)c2c(c(O)c1CC=C(C)CCC(=O)OCCN1CCOCC1)C(=O)OC2	-5%	x	x	x	x
CO[C@H]1OC2O[C@@]3(C)CC[C@H]4[C@H](C)CC[C@@H]([C@H]1C)[C@@]24OO3 (some centres undefined)	5%	x	x	x	x
O=C(NCc1ccc(Cl)cc1Cl)c1cccc(N2CCCS2(=O)=O)c1	-3%	x	x	x	x
Cc1ccc(S(=O)OCC(=O)Nc2cc(Cl)ccc2N2CCOCC2)cc1 (centres undefined)	u	17µM*	-20%	5	-6%
O=C(NC1CCCC1)C(c1ccc(Cl)cc1)N1CCc2ccccc21 (centres undefined)	89µM*	0%	16%	6	0%
N=C1/C(=C/c2ccc(OCc3ccccc3)cc2)C(=O)N=C2SC(CC(=O)N3CCOCC3)=NN12	1%	u	2%	-5	-4%
Cc1cc(-c2nsc(=O)o2)c(S(C)(=O)=O)s1	u	3.8µM*	4%	8	0%
C=C[C@](C)(O)CCC=C(C)C	10%	x	x	x	x
COc1ccc(NC(=O)C(Cl)=C(Cl)Cl)cn1	-20%	1%	-12%	-6	-3%
Cc1ccc(S(=O)(=O)Nc2cc3c(cc2C#N)OCO3)cc1C(N)=O	12%	-3%	0%	-11	-2%
SMILES	VDR inhibitor	PLK1 PBD block	uPA generation	TSHR antagonist	PTAP TSG101 blk
COc1cc(/C=C2\CCc3c2nc2ccccc2c3C(=O)O)cc(OC)c1OC	-26%	17µM*	u	-5	-2%
COCCNCc1ccc(C(C)C)cc1	15%	-6%	-5%	16	-7%
CC1CCC(NC(=O)c2ccc3c(c2)N(Cc2ccccc2F)C(=O)c2ccccc2S3=O)CC1 (centres undefined)	-12%	x	x	x	x
CCCN1C(=O)/C(=c2\sc3nc(=O)c(Cc4ccc(C)cc4)nn3c2=O)c2ccccc21	u	30µM*	-1%	-8	2%
CCCCn1c(=O)c2oc3ccccc3c2n(Cc2ccccc2C)c1=O	-1%	x	x	x	x
Cc1cc(C)cc(NC(=S)/C(=C(\[O-])c2ccc(Cl)cc2Cl)[n+]2ccccc2)c1	-14%	30µM*	1%	-11	0%
COc1cccc(Nc2n[nH]c(=S)s2)c1	u	24µM*	-2%	-12	-3%
CN(C)c1ccc(C(=O)N2CCC2(C)C(=O)O)cc1 (centres undefined)	x	7%	x	x	x
CC(=O)Oc1ccc(N2C(=O)C3C(C2=O)C2(C)C=CC3(C)O2)cc1 (centres undefined)	x	x	x	-21	x
O=C(COc1ccc(Cl)cc1Cl)OCC(=O)N1CCCc2ccccc21	13%	0%	-13%	-10	-4%
Nc1c(S(=O)(=O)O)cc(NC(=O)c2ccccc2)c2c1C(=O)c1ccccc1C2=O	u	21µM*	3%	-24	-20%
CC(=O)Nc1ccc(S(=O)(=O)Nc2nc3ccccc3nc2Nc2ccc3ccccc3c2)cc1	4%	24µM*	13%	-24	-1%
Oc1ccc(/C=C/c2cc(O)cc(O)c2)cc1	-8%	-9%	6.3µM*	9	-2%
O=S(=O)(c1ccc(Br)cc1)c1nnn2c1nc(Nc1cccc(C(F)(F)F)c1)c1sccc12	17%	x	x	x	x
CC(=O)Nc1ccc(NC(=O)C2CCC(N3C(=O)C4C5C=CC(C6CC56)C4C3=O)CC2)cc1 (centres undefined)	20µM*	5%	19%	27	0%
CC(C)Cc1ccc(S(=O)(=O)Nc2cc3c(cc2N2CCOCC2)n(C)c(=O)c(=O)n3C)cc1	17%	x	x	x	x
CCOC(=O)Cc1csc(NC(=O)Cc2ccc(Cl)cc2)n1	-14%	-11%	-2%	0	-7%
O=C(COc1ccccc1F)NC12CC3CC(CC(C3)C1)C2	u	30µM*	0%	-8	-2%
Cc1ccc(-n2nc(C(=O)N3CCN(c4ccc(F)cc4)CC3)c(=O)n(C)c2=O)cc1	8%	x	x	x	x
CSC1=NCCN1C(=O)C(C)Oc1ccccc1 (centres undefined)	-20%	30µM*	-4%	11	0%
O=C1CS(=O)(=O)N(Cc2ccc(F)cc2)c2ccccc21	79µM*	-11%	-3%	2	1%
Cc1ccc(C2(C)NC(=O)N(CC(=O)Nc3ccccc3N3CCCC3)C2=O)cc1 (centres undefined)	2%	-5%	5%	26	-2%
COc1ccc(N2C(=O)CC(Sc3nnnn3-c3ccc(F)cc3)C2=O)cc1 (centres undefined)	-9%	u	-15%	5	-1%
O=C1CCC(=O)c2ccc3c4c(ccc1c24)CC3	-6%	-7%	8%	x	-3%
CCOc1ccc(C(=O)/C=C/Nc2ccc(S(=O)(=O)Nc3onc(C)c3C)cc2)cc1	0%	-27%	3%	-37	-1%
CC(C)(C)OC(=O)N1CCCN(C(c2ccnc3ccccc23)c2nnnn2-c2ccc3c(c2)OCCO3)CC1 (centres undefined)	x	-17%	x	x	x
COc1ccc(-c2coc3cc(OC(C)=O)ccc3c2=S)cc1	u	12µM*	-1%	x	-2%
